The nature of assay [1]: Nuclear factor erythroid 2-related factor 2/antioxidant responsive element (Nrf2/ARE) small molecule agonists: qHTS cell viability counter screen in human keratinocytes (AID 1919968; active = well fitted curve in the direction sought with a large enough effect in the repeat runs; an effect the other way counts as inactive or inconclusive; also: nearly all actives have a fitted effect of over 55% in size). An outline of the steps: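 Fluorescence read-out from CellTiter-Fluor after 1 h at 37 C. Wells held HaCaT-derived ARE-luciferase reporter cells (1,500/well) treated 23 h with DMSO-dissolved compounds. Run in the same wells as the luciferase agonist read.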
(Quantitative high-throughput screening tests each substance at several concentrations.)

Assay [2] in a line: Nuclear factor erythroid 2-related factor 2/antioxidant responsive element (Nrf2/ARE) small molecule agonists: luciferase reporter gene qHTS assay in human keratinocytes (AID 1919969; also: nearly all actives have a fitted effect of over 35% in size; also: potency is read from the fitted curve at half-maximal effect). (In general: Reporter assays use an easily measured gene product as a stand-in for the process of interest.)
Assay [3] deals with Gonadotropin-releasing hormone receptor (Homo sapiens) (UniProt P30968). Kind of assay: Human gonadotropin-releasing hormone receptor (GnRHR) small molecule agonists, calcium flux assay in GnRHR-HEK293 cells (AID 1920063). Also: nearly all actives have a fitted effect of over 35% in size. The gist of the method:
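Calcium-dye fluorescence, Ex/Em=480/540, recorded every 1 sec over 3 min after compound addition to GnRHR-HEK293 cells. Cells had been seeded 18 hours earlier and dye-loaded for 1 hour at 37 C. Fifteen concentrations, triplicates.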
For orientation: Calcium flux is commonly read through the fluorescence of an indicator in the cells.

Assay [4] deals with KiSS-1 receptor (Homo sapiens) (UniProt Q969F8). Kind of assay: Human kisspeptin (KISS1R) small molecule agonists, calcium flux assay in KISS1R-HEK293 cells (AID 1920064; active = well fitted curve in the direction sought with a large enough effect in the repeat runs; an effect the other way counts as inactive or inconclusive). The gist of the method: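 Calcium flux read-out: kinetic fluorescence at Ex/Em=480/540, 1 s intervals over 3 min, after pin-tool compound addition to dye-loaded KISS1R-HEK293 cells. Fifteen concentrations, triplicates.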
Chain of KiSS-1 receptor (Homo sapiens) (Q969F8 whole entry, looked up): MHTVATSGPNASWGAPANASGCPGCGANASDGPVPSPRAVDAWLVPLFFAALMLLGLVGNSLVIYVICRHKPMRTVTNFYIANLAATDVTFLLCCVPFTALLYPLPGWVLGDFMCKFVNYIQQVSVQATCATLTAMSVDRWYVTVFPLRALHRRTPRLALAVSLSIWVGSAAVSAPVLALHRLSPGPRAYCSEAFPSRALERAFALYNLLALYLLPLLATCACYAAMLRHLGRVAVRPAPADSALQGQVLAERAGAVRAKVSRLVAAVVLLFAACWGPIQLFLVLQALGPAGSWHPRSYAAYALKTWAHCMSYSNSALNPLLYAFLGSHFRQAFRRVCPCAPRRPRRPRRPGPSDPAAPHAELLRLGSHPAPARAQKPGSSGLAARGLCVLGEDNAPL

Assay [5] in a line: G protein-coupled receptor (GPCR) small molecule agonists, calcium flux assay: HEK293 wild type cell line counter screen (AID 1920065). The gist of the method: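 Agonist mode; 18 h seeding at 37 C, 1 h dye load at 37 C; compounds pinned from DMSO, ATP as positive control; kinetic fluorescence 480/540 nm, 3 min, 1 s reads; 15 concentrations, triplicate.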
Assay [6] is described as follows: p53 small molecule agonists, cell-based qHTS assay with human liver microsomes (AID 1963577).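 Also: p53 response element beta-lactamase reporter cells with liver microsomes plus NADPH.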 The gist of the method: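 p53RE-bla cells; 5 h settle, 37 C/5% CO2; cpd + HLM 0.5 mg/mL + NADPH 0.5 mg/mL (final); 16 h 37 C; LiveBLAzer 2 h RT dark; fluorescence readout.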
A short description of assay [7]: p53 small molecule agonists, cell-based qHTS assay with rat liver microsomes (AID 1963578). The gist of the method:
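Rat liver microsome activation: microsomes 0.5 mg/mL, NADPH 0.5 mg/mL final; p53RE-bla cells, 16 h 37 C; LiveBLAzer readout, 2 h RT dark.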

Assay [8] in a line: p53 small molecule agonists, cell-based qHTS assay with human liver microsomes: qHTS cell viability counter screen (AID 1963579). Also: nearly all actives have a fitted effect of over 45% in size. Also: potency is read from the fitted curve at half-maximal effect. An outline of the steps: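 Luminescent CellTiter-Glo read-out, 30 min at room temperature, gauged cytotoxicity in p53RE-bla cells exposed 16 h at 37 C to DMSO-dissolved compounds with metabolic activation by human liver microsomes and NADPH, each 0.5 mg/mL final.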

A short description of assay [9]: p53 small molecule agonists, cell-based qHTS assay with rat liver microsomes: qHTS cell viability counter screen (AID 1963580). Also: nearly all actives have a fitted effect of over 45% in size. Also: potency is read from the fitted curve at half-maximal effect. An outline of the steps:
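Rat liver microsome (0.5 mg/mL final) and NADPH (0.5 mg/mL final) co-incubation with compounds for 16 h at 37 C on HCT-116 p53RE-bla cells; cytotoxicity taken from intracellular ATP luminescence.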

Assay [10] can be described thus: p53 small molecule agonists, cell-based qHTS assay (AID 1963582; active = well fitted activation curve with a large enough effect in the signal ratio in the repeat runs, not every such curve was filed as active; the % refers to the signal ratio). An outline of the steps: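 Fluorescence intensity read-out of a beta-lactamase reporter under a p53 response element. Cells were exposed to DMSO-dissolved compounds for 16 h at 37 C, then developed with FRET substrate for 2 h at RT.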
The target in assay [11] is 5-hydroxytryptamine receptor 2A (Homo sapiens) (UniProt P28223). Put plainly: 5-hydroxytryptamine receptor 2A (HTR2A) small molecule agonists, cell-based qHTS assay (AID 1963587). Also: nearly all actives have a fitted effect of over 30% in size. An outline of the steps: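 Kinetic calcium-flux fluorescence (2 min, 1 sec intervals) after compound addition in agonist mode. HTR2A-CHO cells were cultured 18 h, then dye-loaded 1 h at 37 C.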
Chain of 5-hydroxytryptamine receptor 2A (Homo sapiens) (P28223 whole entry, looked up): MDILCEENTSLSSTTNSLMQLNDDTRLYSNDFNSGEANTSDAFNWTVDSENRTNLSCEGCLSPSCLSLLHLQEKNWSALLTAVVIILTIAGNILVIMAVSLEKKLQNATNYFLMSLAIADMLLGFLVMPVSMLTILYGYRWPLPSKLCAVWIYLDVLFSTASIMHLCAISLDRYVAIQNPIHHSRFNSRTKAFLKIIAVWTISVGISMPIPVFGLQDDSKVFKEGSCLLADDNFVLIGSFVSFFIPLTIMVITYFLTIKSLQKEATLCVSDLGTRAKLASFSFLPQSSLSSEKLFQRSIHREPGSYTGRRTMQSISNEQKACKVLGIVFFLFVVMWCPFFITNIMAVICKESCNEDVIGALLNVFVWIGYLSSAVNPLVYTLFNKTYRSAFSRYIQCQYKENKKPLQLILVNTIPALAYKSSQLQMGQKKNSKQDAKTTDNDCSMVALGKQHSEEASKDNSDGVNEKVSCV

The target of assay [12] is Muscarinic acetylcholine receptor M1 (Homo sapiens) (UniProt P11229). Put plainly: Cholinergic receptor muscarinic 1 (CHRM1) small molecule agonists, cell-based qHTS assay (AID 1963589). Also: nearly all actives have a fitted effect of over 35% in size. The gist of the method: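 Calcium flux read-out: kinetic fluorescence at 1 sec intervals after pin-tool compound addition to dye-loaded CHRM1-CHO cells (human M1). Agonist mode; 15 concentrations tested in triplicate independent runs.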
Chain of Muscarinic acetylcholine receptor M1 (Homo sapiens) (P11229 whole entry, looked up): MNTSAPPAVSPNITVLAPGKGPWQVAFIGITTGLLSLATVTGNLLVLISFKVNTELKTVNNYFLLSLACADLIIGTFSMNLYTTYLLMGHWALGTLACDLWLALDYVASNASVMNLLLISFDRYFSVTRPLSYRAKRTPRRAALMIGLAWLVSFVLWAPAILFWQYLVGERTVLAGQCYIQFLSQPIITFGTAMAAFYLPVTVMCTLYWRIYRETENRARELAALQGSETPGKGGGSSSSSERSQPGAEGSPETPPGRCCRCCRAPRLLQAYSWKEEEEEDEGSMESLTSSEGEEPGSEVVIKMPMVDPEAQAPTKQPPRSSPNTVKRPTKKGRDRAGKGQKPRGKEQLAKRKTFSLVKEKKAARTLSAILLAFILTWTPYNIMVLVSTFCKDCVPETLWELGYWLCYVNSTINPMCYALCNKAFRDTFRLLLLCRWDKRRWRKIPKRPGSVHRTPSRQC

Assay [13] in a line: cAMP Responsive Elements (CRE) small molecule agonists, cell-based qHTS assay (AID 1963590). The gist of the method:
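Beta-lactamase reporter readout: LiveBLAzer B/G FRET substrate, 2 h at room temperature, added after 3 h compound treatment of CRE-bla HEK 293T cells at 37 C/5% CO2.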

Assay [14] can be described thus: cAMP Responsive Elements (CRE) small molecule antagonists, cell-based qHTS assay (AID 1963591; active = well fitted inhibition curve with a large enough effect in the signal ratio in the repeat runs, not every such curve was filed as active; the % refers to the signal ratio). The gist of the method: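 HEK293T CRE-bla; 18 h preincubation; compound pin-transfer; NKH477 0.25 uM final, 3 h, 37 C; LiveBLAzer FRET substrate 2 h RT.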
Assay [15] concerns the target Beta-2 adrenergic receptor (Homo sapiens) (UniProt P07550). Kind of assay: Adrenergic beta2 receptor (ADRB2) small molecule antagonists, cell-based qHTS assay (AID 1963592). Also: nearly all actives have a fitted effect of over 50% in size. Also: potency is read from the fitted curve at half-maximal effect. The gist of the method:
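Assay format: CHO-ADRB2 cells, 18-20hr seeding at 37C/5% CO2, then compound plus 1nM isoproterenol agonist mix for 0.5hr RT. Homogeneous time-resolved fluorescence cAMP detection after 1hr, expressed as 665/615 nm ratio.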

For assay [16] the target is unchanged. Kind of assay: Adrenergic beta2 receptor (ADRB2) small molecule agonists, cell-based qHTS assay (AID 1963593).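 Also: CHO cells stably overexpressing human ADRB2.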 The gist of the method: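 CHO cells stably over-expressing ADRB2 were plated overnight at 37C, then dosed with compounds plus a stimulation mix containing 100uM IBMX and 25uM Ro-20-1724 for 0.5hr at room temperature. cAMP was measured by HTRF competition, 1hr.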

Assay [17] addresses D(2) dopamine receptor (Homo sapiens) (UniProt P14416). Put plainly: Dopamine D2 receptor (DRD2) small molecule agonists, cell-based qHTS assay (AID 1963594). Also: nearly all actives have a fitted effect of over 35% in size. The gist of the method:
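cAMP accumulation in DRD2-HEK293 cells measured by HTRF after 1 h detection; compounds added 10 min before NKH477 (200nM […]) forskolin-analogue stimulation, 30 min at room temperature, with Ro20-1724 present at 0.1 mM final.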

Assay [18] has the same target. Kind of assay: Dopamine D2 receptor (DRD2) small molecule antagonists, cell-based qHTS assay (AID 1963595; active = well fitted inhibition curve with a large enough effect in the signal ratio in the repeat runs, with a control signal flat; the % refers to the signal ratio; also: potency is read from the fitted curve at half-maximal effect). The gist of the method: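 HEK293 cells stably expressing DRD2 were preincubated with 0.1 mM Ro20-1724, then with compound for 10 min at room temperature. Cells were stimulated with 200 nM NKH477 plus 12 nM quinpirole for 30 min, and cAMP was read by HTRF.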

Assay [19] addresses Muscarinic acetylcholine receptor M1 (Homo sapiens) (UniProt P11229). Kind of assay: Cholinergic receptor muscarinic 1 (CHRM1) small molecule antagonists, cell-based qHTS assay (AID 1963588). Also: nearly all actives have a fitted effect of over 40% in size. An outline of the steps:
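Compounds were tested at 15 concentrations in three independent runs. Dye-loaded CHRM1-CHO cells were exposed 5 min at room temperature before stimulation by acetylcholine added at 50nM. Intracellular calcium was read kinetically on FDSS for 3 min.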

Values joined by “and” are separate entries in the source; they are usually repeats but may differ in a detail not shown here. Identical values can stand only once. Inconclusive results are not listed. The source holds several records for some structures; these can differ, active in one and inactive in another. Active and inactive are the calls of the source. Unless noted, calls follow the shape of the full dose curve.

Chain of Gonadotropin-releasing hormone receptor (Homo sapiens) (P30968 whole entry, looked up): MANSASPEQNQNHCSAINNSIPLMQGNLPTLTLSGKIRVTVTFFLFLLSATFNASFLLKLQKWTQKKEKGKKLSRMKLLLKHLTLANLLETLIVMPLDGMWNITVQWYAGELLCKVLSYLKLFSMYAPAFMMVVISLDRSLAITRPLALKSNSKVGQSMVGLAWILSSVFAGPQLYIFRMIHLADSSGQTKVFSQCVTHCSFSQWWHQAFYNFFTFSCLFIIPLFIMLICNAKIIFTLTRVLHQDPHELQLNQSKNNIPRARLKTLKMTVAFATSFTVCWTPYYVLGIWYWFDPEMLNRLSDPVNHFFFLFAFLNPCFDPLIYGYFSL
Chain of D(2) dopamine receptor (Homo sapiens) (P14416 whole entry, looked up): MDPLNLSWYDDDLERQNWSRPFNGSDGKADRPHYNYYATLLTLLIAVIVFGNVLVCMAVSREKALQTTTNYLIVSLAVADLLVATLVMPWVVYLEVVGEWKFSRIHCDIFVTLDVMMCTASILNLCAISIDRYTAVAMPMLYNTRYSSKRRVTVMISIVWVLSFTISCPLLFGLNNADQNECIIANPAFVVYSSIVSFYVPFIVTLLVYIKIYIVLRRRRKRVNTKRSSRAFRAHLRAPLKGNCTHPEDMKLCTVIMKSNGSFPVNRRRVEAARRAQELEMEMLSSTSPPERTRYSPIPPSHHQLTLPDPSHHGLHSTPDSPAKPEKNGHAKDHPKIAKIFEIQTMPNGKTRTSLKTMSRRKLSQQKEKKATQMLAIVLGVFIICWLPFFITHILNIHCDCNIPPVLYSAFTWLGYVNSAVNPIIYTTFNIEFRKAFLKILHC
Chain of Beta-2 adrenergic receptor (Homo sapiens) (P07550 whole entry, looked up): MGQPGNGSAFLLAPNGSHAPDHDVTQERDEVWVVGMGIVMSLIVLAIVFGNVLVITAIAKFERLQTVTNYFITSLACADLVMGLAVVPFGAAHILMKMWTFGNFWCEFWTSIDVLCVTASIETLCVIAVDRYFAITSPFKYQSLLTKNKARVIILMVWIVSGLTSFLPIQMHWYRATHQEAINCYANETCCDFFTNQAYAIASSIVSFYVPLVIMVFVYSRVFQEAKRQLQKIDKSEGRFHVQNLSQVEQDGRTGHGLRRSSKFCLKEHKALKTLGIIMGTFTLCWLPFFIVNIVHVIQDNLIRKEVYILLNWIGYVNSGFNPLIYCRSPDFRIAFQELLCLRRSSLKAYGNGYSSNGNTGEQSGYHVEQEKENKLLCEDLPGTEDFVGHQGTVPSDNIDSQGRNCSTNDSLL

In the case of `O=C1CC2CC1C1CCCC21` (stereo not given), the Potency entry in assay [1], in assay [2], in [3], in assay [4], in assay [5] and in assay [6] was “inactive” in each case. For the same compound, the Potency result in assay [7], in assay [8], in assay [9], in [10], in assay [11] and in assay [12] was “inactive” each time. The Potency result in [13], in [14], in assay [15], in assay [16], in [17] and in assay [18] was “inactive” throughout.

Take `CN(C)CCC=C1c2ccccc2CCc2ccccc21`: the Potency entry in assay [1], in assay [2], in [3], in [4], in assay [5] and in [6] was “inactive” in each case. Also, the Potency result in assay [7], in [8], in assay [9], in assay [13], in [14] and in [17] was “inactive” in each case. Further, the Potency is 24.3 µM (active) in assay [15] and 27.3 µM (active) in [18].

Turning to `O=C(/C=C/c1ccccc1)OCc1ccccc1`, the Potency entry in assay [1], in assay [2], in [3], in assay [4], in [5] and in assay [6] was “inactive” throughout. In addition, the Potency result in assay [7], in assay [8], in assay [9], in [10], in assay [11] and in [19] was “inactive” in each case. In addition, the Potency result in assay [12], in [13], in [14], in assay [15] and in assay [18] was “inactive” in each case.

As for `O=C(O)[C@H](O)[C@@H](O)[C@H](O[C@@H]1O[C@H](CO)[C@H](O)[C@H](O)[C@H]1O)[C@H](O)CO`, the Potency entry in assay [1], in [2], in assay [3], in [4], in [5] and in [6] was “inactive” each time. The Potency result in assay [7], in assay [8], in assay [9], in assay [10], in assay [11] and in [19] was “inactive” in each case. In addition, the Potency entry in assay [12], in [13], in assay [14], in assay [15], in assay [16] and in assay [17] was “inactive” throughout. The Potency result in assay [18] was “inactive”.

`CC(C)S`: the Potency result in assay [1], in assay [2], in [3], in [4], in assay [5] and in assay [6] was “inactive” throughout. For the same compound, the Potency result in [7], in [8], in [9], in assay [10], in assay [11] and in assay [12] was “inactive” each time. Besides, the Potency entry in [13], in [14], in [15], in assay [17] and in assay [18] was “inactive” in each case.

Turning to `CCCC(O)C(O)CO` (stereo not given), the Potency entry in assay [1], in assay [2], in assay [3], in [4], in assay [5] and in assay [6] was “inactive” throughout. For the same compound, the Potency result in assay [7], in assay [8], in [9], in assay [10], in assay [11] and in assay [19] was “inactive” each time. The Potency entry in [12], in assay [13], in [14], in assay [16], in assay [17] and in [18] was “inactive” each time.

For `CCCCCC(C)=O`, the Potency entry in [1], in assay [3], in assay [4], in [5], in [6] and in assay [7] was “inactive” in each case. Besides, the Potency result in assay [10], in [11], in [19], in assay [13], in assay [14] and in assay [15] was “inactive” throughout. The Potency entry in [17] and in assay [18] was “inactive” throughout. Further, the Potency entry in assay [2] is “inactive and 27.3 µM (active)”; in [8], “inactive and 12.9 µM (active)”; in [9] it was “inactive and 28.9 µM (active)”.

(Values after PubChem BioAssay (Tox21).)
